The campaign covered roughly 53,000 sequences. About 3,700 (7%) were called active. The entries come from a sample that favours actives as a whole. Values without a mark were called inactive.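 How the source made its calls: active means gene knockdowns whose robust z-score for IL-1 alpha signal is at least 2 or at most -2, so actives lie on both sides; inactive means the rest.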
Experiment: Components of the Cytosolic LPS Sensing Pathway: Gene Identification via Genome-wide siRNA Screen;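 further: robust z of the log signal after scaling to non-targeting control siRNA wells of the plate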
Details: RAW264.7 macrophages, IL-1a HTRF, actives lie on both sides, screened at 100 nM (by protocol), cells primed 5 h with Pam3CSK4 first
Summary of the method: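 Using IL-1a HTRF as read-out, the screen measured release from RAW264.7 cells after 48h siRNA knockdown (100 nM), 5 h Pam3CSK4 priming and 24 h cytosolic LipidA. Values were expressed relative to negative-control wells as robust z-scores.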

Sequence	z-score
GGAAACCGUUCUCAUUAAATT against Mrpl30	0.599
GGGUAACUAUUGGACUAACTT against Gabrq	-0.262
AUCUUUCAGUCACACGACCTT against A730085E03Rik	-0.942
GGGUCUGCCGUCAUCCAUATT against Acp6	-0.563
CCAAGGGUUAAGUCUUCAUTT against Zranb1	0.738
GGGCAUGUGGAUGACUGAUTT against Gnptg	2.04 (active)
CGGUUACAGGUGAAAUCCUTT against Sval1	-1.36
CGACAACCACUUCAACUAUTT against Chn2	1.34
GGUCCAAGAAGACAAUGCUTT against Cga	-0.102
CCACCUUUAUUCAAAAUCGTT against Mmp20	-0.451
CGUGGUUCCUCUUUGGUGUTT against Kcnj10	-0.217
GCUGGUCAAGGGUCUAGAGTT against Saa3	-2.05 (active)
CGAUGAGAGUCCACUCCCATT against Cox18	-3.19 (active)
GGUCAAGUGCGAGAAACUCTT against Mafb	-0.016
GGCAUUGCUGGACUUUGAATT against Mvp	-1.71
GCGAGAGAUUCUUUCCCUGTT against Traf6	-1.24
CCCUUAAAGGGUAGCAUUUTT against Ncan	0.837
GGAAUGUACCAGAAAUACUTT against 4921504E06Rik	3.01 (active)
GCCUGCAUUGCAAAUGAAATT against Krtap13-1	-0.257
GCUUCCAGUCAGUGGUUACTT against Rara	1.07
GCUCAUGAUCAUAUCAUGATT against 1810055G02Rik	0.647
GGGACAACCUGGAUGACAUTT against Coq6	-0.0644

Sequence	z-score
GGAACAUUGGCAUCACGACTT against Acy1	0.901
CCAUAUCAGGCAUAGCAGUTT against Nthl1	-0.772
GCGGCAACAUUCAAAGUGGTT against Itgb2l	-1.94
CCCUCAAUCUAACAGUGCATT against Dsg1b	0.75
GGCCAACCUGGAGAACUUGTT against Atp6v1c2	0.441
GGACCUGGAGAAAUUGAAGTT against Nlrp6	1.82
GGAUGAUCUUGGUGUACACTT against Tmem91	3.04 (active)
CGAUGCUGAUGUAUCAAAGTT against Phkb	1.48
CCCAAAGCGUGACUGUCAATT against Sema4b	-0.623
CGUGGAAAAGCUAUGUGCGTT against Lif	-0.188
GCUCGUACAUCUAUGGCUATT against Psmb6	-0.633
GGCAAAUAUUCAGUUUGGATT against Scarb2	-0.00406
CCAUCUACCAUAAACUGUATT against Spata6	0.175
GGACUUCUCAUCCUAUUUATT against Iah1	-0.638
CCUGAACACAAGUGCUGGUTT against Clec4a4	-1.8
UCCAGAGGAUCCGCUGUGATT against Krt74	-0.632
GGAAGGUAUCCACUGUGCATT against Nme6	-1.46
GGACUUGGGUUUCAAUUCCTT against Ddx27	-0.876
GGUGAUAAUUAAUGUCUUGTT against Naip1	2.08 (active)
GGGAACAAACCUUGAUUCUTT against Adam24	3.49 (active)
GGUCGUGCGAUCCACAGAUTT against Vangl2	-0.44
CCCGACCUCAACAUUUGUATT against Bmp2k	-0.265

Sequence	z-score
CCAAGAUUGACAUCAUCCGTT against Pkn1	-0.595
GCAGGCAUCAUCACGACAUTT against Gprc5c	0.402
GGAGAGGAUGCAUGUAAAATT against Fbxl22	-1.19
GGAGGAGGAGCUGAAGAAATT against Atp12a	-0.679
GGAACUUCUACAGUCCUCCTT against Parp16	0.193
GGUUUGGCAUCUAAAGAGCTT against Olfr1412	-2.42 (active)
CGGCGGUGUGUUGUUUUAGTT against Hmces	0.36
GUUACAAAACAUCGGUGGGTT against Vsig2	1.06
GCAUCUUAACACAUGUAAATT against Zfp369	-0.834
GGUGGAAGACAAGAGGAUATT against Sytl5	-0.474
GGCUACUGUAAGAUUUCUATT against Mgat4f	1.98
CCAUUGUCACUCCUAGUGUTT against Olfr1361	1.03
GCCAGGAGUACUGUAUAUATT against Spint1	-0.366
GGGUGCCUACUUGAUCCUUTT against Hgh1	1.63
GGUGUCAUUCAACUUGCAUTT against Rnase10	-2.55 (active)
GCGACCGUAUUGUCACUUGTT against Arpc1a	-0.465
GCACUGCUAUUUACAAAAATT against Tex16	-1.73
GCCAUAUCAACCGUAUUGGTT against Lzts3	-2.58 (active)
GGCCAACUUUUUUCACCCATT against Git1	-2.19 (active)
CGUACAAAGGUAGUAUACCTT against Pi4k2a	1.1
GGUCAUCUUCCUUUUUGCUTT against Olfr1501	-1
CGUGCCAGACCUAUAGCUUTT against Mlxip	-0.226

Sequence	z-score
UCUUUGUGAUUUCGAAGCCTT against Slc17a9	2.31 (active)
GAAGGUGAAGUGCAGGAAGTT against Fxyd7	-0.081
GGAUUUGUUUUCACCAAGATT against Dmd	0.3
GGACUUCUAGAGAAGAAGCTT against Gpn2	0.0803
CGAGAACAGAGGUUUUUAATT against Mxi1	0.0641
GGAACCAUGGACCUUAAUUTT against Rbm4	0.291
CGACCCUACAGAGGACAUUTT against Pik3r6	0.135
CGAGAGCAUUAAUUACUUCTT against Sulf1	0.621
GGGAAUUGCCUCAGCUAAGTT against Men1	2.95 (active)
GGAUUUGUUGGAAAUUGGATT against Anks1b	0.132
GCUUCUCAGAAGAUGUACUTT against Rgs16	-1.06
GGAAAGCUUCAAAAUGGUGTT against Foxj2	-1.26
CCACUGGUUCACCUAUAAUTT against Psma5	0.092
CGGAUAUGAAUUUUUUGCUTT against Ppp1cb	0.116
GGAAAGCUCAAUUGGUUCGTT against Nup85	-2.27 (active)
GUGUCUCUGUACUUAUUAUTT against Olfr483	0.69
GGAAGAGGAGAAGAAAAAGTT against Syf2	-1.25
GGCAAGCUGAAGAUGAACATT against Ntn1	-1.14
GGAUCAAAAACACAUACUUTT against Adgre4	2.37 (active)
GGAGGAACAUAUCAAGGAATT against Tmem143	2.27 (active)
GGCAGUCUUGUCCCUUGUATT against Myl12a	-0.74
GGUCUUCCAGAACAAUUACTT against Prtn3	0.439

Sequence	z-score
GGAUGAAUGGAGAACUGAATT against Afap1l1	-1.21
GGAAAGUAACUAAAGGCAATT against Arl8b	0.274
GGCCAAACUAAUGUUUUUCTT against Prox2	-0.594
GGGAAUACAUUUUAUCUUCTT against Cpox	-0.16
CCCAGGUGAUUCUGAUAUUTT against Rpl30	0.534
GCCAGAAUGGACUUGAGAATT against Vmn1r227	-1.21
GGCCAUAGUCCUGUUCACCTT against Nr2f2	0.492
GGAGGUGGUACAAUACACCTT against Gsg1	2.86 (active)
GGUUGGAAAUGAAAUCAAUTT against Erc2	2.36 (active)
CCUAAAGUCUCUGAAUCAGTT against Fyb	0.45
GGAAAGCCACUGUGUAAAATT against Armc9	0.594
GCCAAGACCAUUCAGCCUUTT against Zfp579	-0.394
CCAUACCGAUCAAAUUCCCTT against Pfn2	-0.596
GGUGCUGCUAUUCCUGCACTT against Gpam	-2.03 (active)
GCUGCCGUUUAAAUAUAUGTT against D10Wsu102e	0.31
CGAAUCAUGUGUUUGCACATT against Camkk2	1.21
CCAUUUAUAUCAGGCAUCATT against Lrit1	-0.647
GCUCACCCAACAAUAUCCATT against Slc17a8	-0.881
GGAUCCUCGGACUAAAAGUTT against Pnma1	-0.228

— PubChem BioAssay AID1508600 (Functional Genomics Laboratory (NCATS/FGL), 2020)
